# Compound activity as filed in PubChem BioAssay.
# CtBP-E1A blk = inhibitors of CtBP/E1A interaction; AlphaScreen GST-E1A/His-CtBP binding, 1536-well; hits give low values; activity change, % (concentration not given with the values); hit rate 0.49% among 340,000; AID 651724; in the data active = activity change below about -65%; inconclusive = mostly about -30% to -63%; note: % is set by controls: 0 for no effect and ±100 for the full control effect
#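 Homogeneous bead-based format: GST-tagged E1A captured on glutathione donor beads, His-tagged CtBP on nickel acceptor beads; compounds precede bead addition by 2 h at 37 °C.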
# G9a block = blocks human histone lysine methyltransferase G9a; Q96KQ7; G9a H3K9 monomethylation, AlphaScreen, 2 h; Potency, µM (top dose mostly 102 µM), for inactives: at the highest dose activity, negative = inhibition, actives largely listed as inhibitors; hit rate 8.8% among 350,000; note: potency is the fitted concentration of half-maximal effect; % is set by controls: 0 for no effect and ±100 for the full control effect; nearly all actives have a fitted effect of over 75% in size
# Target sequence (Q96KQ7 913-1193 limits assumed): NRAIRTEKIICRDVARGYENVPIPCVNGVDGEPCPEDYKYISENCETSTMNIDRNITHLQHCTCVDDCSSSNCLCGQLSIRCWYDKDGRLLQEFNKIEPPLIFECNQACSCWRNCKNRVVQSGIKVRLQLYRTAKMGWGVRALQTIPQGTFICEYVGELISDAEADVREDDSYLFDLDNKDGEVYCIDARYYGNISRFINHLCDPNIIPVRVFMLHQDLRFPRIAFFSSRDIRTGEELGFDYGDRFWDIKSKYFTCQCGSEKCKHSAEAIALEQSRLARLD
#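 Quantitative HTS format: methyltransferase activity on a biotin-tagged H3K9 peptide is measured by AlphaScreen, using a rabbit anti-monomethyl-H3K9 antibody with streptavidin donor and anti-IgG acceptor beads. Final levels are 20 nM enzyme, 500 nM peptide, 20 uM SAM; 2 h RT.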
# JMJD2A Tudor inh = JMJD2A Tudor domain (human) inhibition; hit rate 4.4% among 390,000; AlphaScreen JMJD2A-Tudor / H3K4me3 peptide binding; Potency, µM (top dose mostly 114 µM), for inactives: at the highest dose activity change, negative = inhibition, most hits filed as inhibitors; O75164; note: potency is the fitted concentration of half-maximal effect; % is set by controls: 0 for no effect and ±100 for the full control effect; nearly all actives have a fitted effect of over 50% in size
# Six1-Eya2 inh = blocks human Six1 binding to Eya2 | activity change, % (concentration not given with the values) | hit rate 0.56% among 360,000 | AID 651725 | Q15475+O00167 | AlphaScreen GST-Six1/His-Eya2 binding, biochemical; hits give low values; in the data active = activity change below about -65%; inconclusive = mostly about -30% to -63%; note: % is set by controls: 0 for no effect and ±100 for the full control effect
#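 GST-Six1 + His-Eya2 (5X stock: 250/500 nM); Tris pH 8.0, 300 mM NaCl, 0.05% BSA, 0.02% Tween 20; GSH donor/Ni acceptor beads; 1 h 37 °C dark; AlphaScreen readout.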
# HP1b chromo inh = inhibitors of HP1-beta chromodomain binding to methylated histone tails; P83916; AlphaScreen HP1-beta / biotin-H3K9me3 peptide binding; Potency, µM (highest dose often 114 µM), inactives show at the top dose activity change, negative = inhibition, most hits filed as inhibitors; hit rate 0.56% among 390,000; AID 540317; note: potency is the fitted concentration of half-maximal effect; nearly all actives have a fitted effect of over 70% in size
# Target sequence (P83916 whole entry, looked up): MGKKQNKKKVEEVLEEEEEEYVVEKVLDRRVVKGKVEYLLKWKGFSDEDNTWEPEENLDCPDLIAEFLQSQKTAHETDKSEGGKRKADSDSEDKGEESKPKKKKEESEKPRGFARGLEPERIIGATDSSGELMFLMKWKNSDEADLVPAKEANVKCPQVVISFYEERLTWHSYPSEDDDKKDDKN
#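 HP1-beta protein (50 nM final) preincubated 30 min at room temperature with biotinylated H3(1-18)K9me3 peptide (50 nM) in PBS pH 7.4, 0.01% Tween-20, then compound added for 30 min. AlphaScreen streptavidin donor/nickel chelate acceptor beads (10 ug/mL final), 30 min dark, luminescence read.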
# BAZ2B inh = BAZ2B (human) inhibition | Q9UIF8 | AlphaScreen BAZ2B-H3K14Ac peptide displacement | Potency, µM (doses to about 114 µM), inactives show top-dose activity change, negative = inhibition, actives largely listed as inhibitors | hit rate 4.4% among 360,000 | AID 504333; note: potency is the fitted concentration of half-maximal effect; % is set by controls: 0 for no effect and ±100 for the full control effect; nearly all actives have a fitted effect of over 60% in size
#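 In this displacement format the biotinylated H3(5-23) peptide acetylated at Lys14 serves as ligand at 50 nM, with BAZ2B at 50 nM in PBS pH 7.4 containing 0.01% Tween-20. Donor and acceptor beads are 10 ug/mL final.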
# * hit, by the source's call; ? = inconclusive; . = no result shown; ! = not confirmed by another sample; [ ] = another dose, or the depositor's remark. Sampled rows, rich in hits. Any-hit rate of the full collection: about 10%. Unless noted, calls come from the whole dose curve; as a rule, active = well fitted inhibition curve with a large enough effect; inconclusive = small, poorly fitted or top-dose-only effect; inactive = no such curve, though single readings can be large or run the other way.
SMILES,CtBP-E1A blk,G9a block,JMJD2A Tudor inh,Six1-Eya2 inh,HP1b chromo inh,BAZ2B inh
COc1cc(CNn2cn[nH]c2=S)ccc1OCC(=O)NC(C)(C)C,1,18µM*,?,-7,52%,-33%
CCCOc1cccc(C2C(C(=O)c3cc4ccccc4o3)=C(O)C(=O)N2c2cc(C)on2)c1 (configuration not stated),.,-2%[0.501 µM],?,3,-5%[57 µM],?
CSC1=C(C#N)C(c2ccc(C(C)C)cc2)CC(=O)N1 (configuration not stated),6,?,-17%,2,21%,-1%
COC(=O)c1ccccc1-n1c(C)nc(=O)c(-c2ccccc2)c1C,.,4%,-7%,4,17%,3%
CCN1C(=O)C(NC(C)=O)c2cc(Br)ccc21 (configuration not stated),10,-22%[59 µM],-5%,2,32%,3%
CCN1CCN(C(=S)NC(=O)/C=C/c2cccs2)CC1,.,50µM*,-10%,1,28%,-3%
Cn1c(N2CCOCC2)nc(-c2ccccc2)c1-c1ccccc1,15,50µM*,-31%,-15,-12%,?
Cc1ccc(NC(=O)c2sc3nc4n(c(=O)c3c2C)CCCCC4)c(Br)c1,.,11%[59 µM],2%,.,32%,2%
O=C(C1=C(O)C(=O)N(CCCn2ccnc2)C1c1ccccc1)c1ccco1 (configuration not stated),-1,.,-9%,0,28%,-18%
O=C1C2=C(C(=O)c3ccccc31)C1O[C@](c3ccsc3)(Cc3c1ccc1ccccc31)O2,.,-45%[2.33 µM],.,.,.,11µM*
CC(=O)C1=C(O)C(=O)N(CC(=O)O)C1c1ccccc1Cl (configuration not stated),8,50µM*,?,2,23%,71µM*
CCOc1ccc(-c2nnc(SCC(=O)NC(C)(C)C)nc2-c2ccc(OCC)c(OC)c2)cc1OC,-6,50µM*,?,-7,14%,-15%
CCOc1ccc(CN(CCc2ccc3c(c2)OCO3)Cc2cc(OC)c(OC)cc2OC)cc1,.,2.8µM*,8.9µM*,.,11µM*,28µM*
O=C(O)c1ncc(Cl)c(Cl)c1Cl,7,50µM*,50µM*!,6,22%,-15%
CCOc1cccc(C(=O)Nc2c(C(=O)c3ccc(OC)cc3)oc3ccccc23)c1,.,26%[59 µM],21%,.,32%,18%
CCCN1CCN(C(=S)Nc2ccc([N+](=O)[O-])cc2)CC1,-3,28µM*,-28%,2,-22%,2%
COc1cccc(C2C=C(Nc3ccccc3)C(=O)N2c2ccccc2)c1 (configuration not stated),0,45µM*,-18%,-7,27%,11%
S=c1[nH]nc(COc2ccccc2)n1/N=C/c1ccccc1Br,2,8.9µM*,-26%,-25,4%,-17%
CCOC(=O)c1ccccc1NC(=O)CN1CCCN(Cc2cccc(Cl)c2)S1(=O)=O,.,-6%[59 µM],-6%,.,36%,-1%
O=[N+]([O-])c1cccc(-c2ccc(CN3CCN(c4ccccc4)CC3)o2)c1,-24,40µM*,35µM*,?,?,45µM*
Cc1cccc(OCc2nc(C#N)c(N3CCCC3)o2)c1,?,.,-35%,-17,?,40µM*
Cc1cccc(C)c1OCCCn1c(CCNC(=O)C2CCCCC2)nc2ccccc21,.,11%[59 µM],-14%[57.1 µM],.,7%[57 µM],-7%
CCCn1nc(C(=O)Nc2nc(-c3ccccn3)cs2)c2ccccc2c1=O,-86*,44%[12.7 µM],56µM*,-77*,30%,?
CSCCC(C(=O)Nc1c(C)cccc1C)n1c(COc2ccc(C)cc2)nc2ccccc21 (configuration not stated),-7,.,.,-9,.,.
CCOC(=O)c1cnc2c(C)c(Cl)ccc2c1N1CCOCC1,6,8%,-5%,6,33%,-2%
SMILES,CtBP-E1A blk,G9a block,JMJD2A Tudor inh,Six1-Eya2 inh,HP1b chromo inh,BAZ2B inh
CCC(C)NC(=O)c1c2c(nc3ccccc13)C(=O)N(C1CCCCC1)C2 (configuration not stated),.,10%[59 µM],-1%,.,23%,-1%
CCCCCCN1C(=O)C(O)=C(C(C)=O)C1c1ccccc1[N+](=O)[O-] (configuration not stated),.,50µM*,0%[11.4 µM],16,15%,?
CN(c1ccc(C(=O)Nc2ccc(CC#N)cc2)cc1)S(C)(=O)=O,3,-32%,0%,-7,34%,.
O=C(COC(=O)C1CCN(S(=O)(=O)c2cc([N+](=O)[O-])ccc2Cl)CC1)Nc1ncc(Cl)cc1Cl,?,-18%[0.501 µM],25µM*,-21,?,32µM*
NC(=O)c1cccnc1Oc1cccc(Cl)c1,2,1%[12.7 µM],20µM*,8,?,16%
Fc1ccc(CN2CCCCCCC2)c(F)c1,11,?,3.2µM*,0,?,50µM*
COc1ccc(C(=O)Cn2c(Cl)nc3c2c(=O)n(C)c(=O)n3C)cc1,0,23%[12.7 µM],-14%,11,-2%,2%
CC1=C(C(=O)Nc2ccc(F)cc2)C(c2ccc(C)o2)C2=C(CC(C)(C)CC2=O)N1 (configuration not stated),-1,50µM*,-6%,6,26%,4%
O=S(=O)(c1ccc(-c2csc(=Nc3ccccc3)n2CCCN2CCOCC2)cc1)N1CCOCC1,-13,38%[0.501 µM],?,-28,?,40µM*
CC1=C(C(=O)OCc2ccccc2)C(c2ccc(-c3ccccc3)cc2)NC(=O)N1CCCCCC(=O)O (configuration not stated),2,35µM*,?,-5,9%,50µM*
CCCCN(C)C(=S)Nc1ccc2nc(N3CCN(CC)CC3)cc(C)c2c1,-15,45µM*,-7%[11.4 µM],-1,14%,-29%
COc1cc(OC)c(NC(=O)Cn2c(=O)c(C(F)(F)F)nc3ccccc32)cc1Cl,.,-1%[59 µM],-17%,.,13%,-1%
COc1ccc(NC(=O)CN(C)S(=O)(=O)c2ccc(C(=O)N3CCOCC3)s2)cc1,.,18%[59 µM],-7%,.,17%,-3%
Nc1n[nH]c(N)c1N=Nc1cccc(C(F)(F)F)c1,-1,71µM*,?,-13,-1%,40µM*
O=C(OCC(=O)c1ccc[nH]1)c1ccc(F)c(S(=O)(=O)N2CCOCC2)c1,.,.,-7%,3,31%,.
Cc1cc(C)nc(SCC(=O)NNC(=O)c2cccs2)n1,11,56µM*,-1%,-6,?,-9%
O=C(C1CCN(S(=O)(=O)Cc2ccccc2)CC1)N1CCN(c2cccc(C(F)(F)F)c2)CC1,.,-31%[59 µM],-5%,.,43%,-1%
CCOC(=O)c1cnc(SC2CC(=O)N(c3cccc(OC)c3)C2=O)nc1N (configuration not stated),-3,35µM*,-15%,4,41%,0%
CCc1ccccc1Nc1nn2c(=O)c3ccc(C(=O)NC4CCCCC4)cc3nc2s1,.,4%[59 µM],-13%,.,21%,-6%
CC(=O)Nc1ccc(N(C(=O)CNC(=O)c2cccs2)C(C(=O)NCC2CCCO2)c2ccccc2)cc1 (configuration not stated),-7,5%,-15%,-8,16%,7%
